# From PubChem BioAssay (NCI)
# This is part of a sample that, as a whole, favours compounds with a hit. Of some 83,000 tested, about 20% had one in any assay.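 Negative percent growth values reflect cell death: -40 means 40% of the cells present at the start died, and -100 means all died.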 Calls of active or inactive are those of the source. Rule for the calls: active = growth percent below 10; inactive = the rest.
# System: HL-60(TB) leukemia
# Test: NCI-60 one-dose screen, 48 h (100 = growth as untreated, 0 = no growth, -100 = all killed)
# Conditions: 10 µM unless noted
row,Compound,growth
1,Nc1ncc(-c2cnn(C3CCNCC3)c2)cc1-c1nc2ccccc2o1,-55.5% (active)
2,CCC(C)N(CCNc1cc(OC)cc2cccnc12)CCC(C)C (stereo not given),81% (inactive)
3,NS(=O)(=O)c1ccc(Nc2nc(O)c(/C=C3\C=Nc4ccccc43)s2)cc1,95.4% (inactive)
4,O=C(NCCNc1nccc(-c2c(-c3cccc(O)c3)nc3sccn23)n1)Nc1cc(C(F)(F)F)cc(C(F)(F)F)c1,97.3% (inactive)
5,O=S(=O)(NCCNc1cc(-c2c(-c3cccc(O)c3)nc3sccn23)ccn1)c1ccc(Cl)cc1,84.3% (inactive)
6,Cc1nc2sc(C(=O)Nc3cccc(Cl)c3)c(N)c2cc1C(O)c1ccccc1 (stereo not given),-40.9% (active)
7,COc1cc2c(c(OC)c1O)C(=O)C(OC)C(c1ccc(O)c(O)c1)O2 (stereo not given),-28.6% (active)
8,O=c1[nH]nc(-c2ccccc2)c2c(-c3ccccc3)onc12,-34% (active)
9,Nc1nc(=S)ss1,87.8% (inactive)
10,Cc1ccc(-c2nn(CC(=O)N3CCOCC3)c(N)c2C#N)cc1,103% (inactive)
11,CCOC(=O)c1c(NS(=O)(=O)c2ccc(C)cc2)sc2c1CCC1(C2)OCCO1,88.5% (inactive)
12,COc1ccc(-c2cc(-c3ccc(OC)cc3)nc(NCCCNc3ccnc4cc(Cl)ccc34)n2)cc1,-37.7% (active)
13,C[C@]12CC[C@@H]3c4ccc(OS(=O)(=O)O)cc4CC[C@H]3[C@@H]1CC[C@@H]2NS(=O)(=O)c1ccc(-c2ccccc2)cc1,43.9% (inactive)
14,CC1(C)C(N)=Nc2cc(OCCCN3Cc4ccccc4C3)c(OCC3CC3)cc21,36.2% (inactive)
15,Cn1cc(-c2nnc(-c3cn(C)c4ncc(Br)cc34)o2)c2ccccc21,99% (inactive)
16,C=C(c1ccc(OC)c(/C=C/C(=O)c2cc(OC)c(OC)c(OC)c2)c1)c1cc(OC)c(OC)c(OC)c1,12.8% (inactive)
17,CC(=O)OCCOc1cc(Cl)c(Cl)cc1Cl,77.3% (inactive)
18,O=C(CNCCN1CCOCC1)N1c2cccc3cccc(c23)N(C(=O)CNCCN2CCOCC2)C1c1cn(-c2ccccc2)nc1-c1cccc([N+](=O)[O-])c1,67.6% (inactive)
19,CNCCn1c(=O)c2cc(OC)c(OC)cc2c2ccc3cc4c(cc3c21)OCO4,-25.7% (active)
20,Oc1[nH]c2ccccc2c1/C=c1/cc2c(c(-c3ccc(C(F)(F)F)cc3)n1)=Nc1ccccc1-2,19.2% (inactive)

row,Compound,growth
1,COc1cc(C(=O)/C=C/c2c(-c3ccc(F)cc3)nc3sc(C)cn23)cc(OC)c1OC,-34% (active)
2,CC1=C(C(=O)/C=C/c2c[nH]c3ccccc23)C(c2ccccc2)NC(=S)N1 (stereo not given),99.5% (inactive)
3,Cc1ccc(-c2c(-c3ccccc3)c(=O)oc3ccc(C)cc23)cc1,87% (inactive)
4,c1ccc(CC(NCCNC(Cc2ccccc2)c2ccccc2)c2ccccc2)cc1 (stereo not given),-0.655% (active)
5,Nc1nc(N)c2cc(Sc3cccc(C(F)(F)F)c3)ccc2n1,24.6% (inactive)
6,Cc1ccc(C2=NN(c3ccc(S(N)(=O)=O)cc3)C(c3cn(-c4ccccc4)nc3-c3ccccc3)C2)cc1 (stereo not given),16.5% (inactive)
7,O=c1nc(-c2ccccc2)c2cc(-c3ccc(C(F)(F)F)nc3)ccc2[nH]1,94.5% (inactive)
8,COc1ccc2c(c1)Oc1nc(N)c(C#N)c(N)c1C2Sc1ccc(SC)cc1 (stereo not given),-22.3% (active)
9,Cc1ccc(S(=O)(=O)NCCNc2nccc(-c3c(-c4ccc(O)cc4)nc4sccn34)n2)cc1,155% (inactive)
10,N#CC1c2ccccc2-c2ccccc2N1C(=O)c1ccccc1 (stereo not given),21.6% (inactive)
11,FC(F)(F)c1ccc(-c2cnc(Br)nc2NC2CCCCCC2)cc1,8.9% (active)
12,C=C1C(=O)O[C@H]2[C@H]1CC/C(COC(=O)NCc1c[nH]c3ccccc13)=C\CC[C@@]1(C)O[C@@H]21,-46.8% (active)
13,Cc1ccc(C2Oc3ccccc3C3CC(c4cccs4)=NN32)cc1 (stereo not given),97.4% (inactive)
14,CC(C)(C)CC(C)(C)Nc1c(-c2ccc3c(c2)OCO3)nc2cnccn12,77.8% (inactive)
15,O=C(/C=C/c1ccccc1)c1ccc(-n2cc(CN3CCN(c4cc5c(cc4F)c(=O)c(C(=O)O)cn5C4CC4)CC3)nn2)cc1,99.1% (inactive)
16,O=C1OC(c2ccc(-c3ccccc3)cc2)=C/C1=C/C=C/c1ccccc1,90.5% (inactive)
17,CCOC(=O)C1=C(C(F)(F)F)NC(=S)NC1CN1C(=O)c2ccccc2C1=O (stereo not given),86.7% (inactive)
18,CCOC(=O)c1c(NC(=O)c2ccc(Cl)cc2)sc2c(CN(C)C)c(O)ccc12,12.5% (inactive)
19,O=C(CSc1nc2sc3c(c2c(=O)n1-c1ccccc1)CCCCC3)N/N=C/c1cccc([N+](=O)[O-])c1,103% (inactive)
20,N#Cc1c(N)nn(C(=O)c2ccc(NC(=O)c3ccccn3)cc2)c1-c1ccc(Cl)cc1,69.1% (inactive)
